Experimental data as given in the supplement of paper PMC8387472.

What was measured:
Settings in all cases: mESC; 2uM; 72 h treatment, harvest day 5
[1] = compound: O=c1cc(N2CCOCC2)oc2c(-c3ccc4c(c3)OCCO4)csc12; assay: fraction of edited reads among all mapped reads; higher = more Cas9 editing
Mercaptopurine (6-MP) = compound: S=c1[nH]cnc2nc[nH]c12 [Mercaptopurine (6-MP)]; assay: as above
[2] = compound: S=c1nc[nH]c2nc[nH]c12 [6-Mercaptopurine (6-MP) Monohydrate]; assay: as above
[3] = compound: CC(=O)O/N=C1\C(=O)N(Cc2cc(Cl)ccc2Cl)c2ccc(Cl)cc21; assay: fraction of microhomology deletions among edited reads; higher = more MH deletions
[4] = compound: CC(C)(C#N)c1ccc(N2C(=O)OCc3cnc4ccc(-c5cnc6ccccc6c5)cc4c32)cc1; assay: as above
[5] = compound: CCCCOc1c(C(=O)c2c(F)cc(C)cc2F)c[nH]c2nncc1-2; assay: as above
[6] = compound: CCN1CCN(CC(=O)Nc2ccc(-c3cccc4c(=O)cc(N5CCOCC5)oc34)c3sc4ccccc4c23)CC1; assay: as above
[7] = compound: CCc1c2c(nc3ccc(OC(=O)N4CCC(N5CCCCC5)CC4)cc13)-c1cc3c(c(=O)n1C2)COC(=O)[C@]3(O)CC [Irinotecan HCl Trihydrate]; assay: as above
[8] = compound: CCn1c(=O)c(-c2ccc(Cl)cc2Cl)cc2cnc(Nc3ccc(N4CCNCC4)c(F)c3)nc21; assay: as above
[9] = compound: CNc1ccc([N+](=O)[O-])c(Nc2ccc3[nH]ncc3c2)n1; assay: as above

| Target | fraction of edited reads among all mapped reads [1] | fraction of edited reads among all mapped reads (Mercaptopurine (6-MP)) | fraction of edited reads among all mapped reads [2] | fraction of microhomology deletions among edited reads [3] | fraction of microhomology deletions among edited reads [4] | fraction of microhomology deletions among edited reads [5] | fraction of microhomology deletions among edited reads [6] | fraction of microhomology deletions among edited reads [7] | fraction of microhomology deletions among edited reads [8] | fraction of microhomology deletions among edited reads [9] |
| --- | --- | --- | --- | --- | --- | --- | --- | --- | --- | --- |
| 33.0 (DMSO control at this site: 1-bp insertion 0.008, MH deletion 0.771, edited 0.112) CATTAAGAGCAGCTGCCGGCCCCCAAGTGGACAGAGCTGGCCCTGCTGATTCAACAGTGCA | 0.0578 | 0.144 | 0.0975 | 0.714 | 0.71 | 0.717 | 0.76 | 0.741 | 0.716 | 0.727 |
| 22.0 (DMSO control at this site: 1-bp insertion 0.573, MH deletion 0.229, edited 0.045) CTGATGGTTGAAGGATTTAGCCGGGGTCCTAGACGCCGGGGTCCTAGACGAAAGGGCCACG | 0.0255 | 0.0686 | 0.0558 | 0.159 | 0.162 | 0.122 | 0.296 | 0.125 | 0.168 | 0.117 |
| 27.0 CCAGAATTAGAACATATCATCTGGACCCTTTTCCATCTGGACCCTTTTCCAGCACACCCTG | 0.0389 | 0.0718 | 0.0546 | 0.162 | 0.195 | 0.138 |  | 0.0693 |  | 0.225 |
| 7.0 (DMSO control at this site: 1-bp insertion 0.128, MH deletion 0.374, edited 0.098) TACTCAACCGAGACCTACGCGAACCGAAATCGTATGCCGGTGCGCAAGCAGGGCTGGCGTC | 0.067 |  | 0.0891 | 0.489 | 0.456 | 0.404 | 0.477 | 0.484 | 0.417 | 0.442 |
| 43.0 (DMSO control at this site: 1-bp insertion 0.134, MH deletion 0.714, edited 0.104) AGTTTAACTTACTCCGGCCAAAAAAGAACTGCACCTCTGGAGCGGGTTAGTGGTGGTGGTA | 0.0695 | 0.165 | 0.114 | 0.72 | 0.687 | 0.69 | 0.711 | 0.676 | 0.77 | 0.703 |
| 5.0 (DMSO control at this site: 1-bp insertion 0.214, MH deletion 0.567, edited 0.105) CGCTGACCCGAGACCTACGCGAACCGAAATCGGCGACCGGTGCGCAAGCAGGGCTGGCGTC | 0.0695 | 0.151 | 0.0997 | 0.593 | 0.605 | 0.588 | 0.705 | 0.563 | 0.617 | 0.552 |
| 8.0 GCATGCGTGTTTTGGGACAATGTAGTATACATTTGGGAGGCTCTCAGCTTTTCCCAATAAA |  |  | 0.017 | 0.107 | 0.0584 | 0.0574 |  |  |  |  |
| 39.0 (DMSO control at this site: 1-bp insertion 0.328, MH deletion 0.371, edited 0.204) CTGCACAGTCACTTAGGATAGGAGAAGATGATGTATAGGGTTTAGTGGGAGATGTTGCAAG | 0.121 | 0.243 | 0.167 | 0.412 | 0.405 | 0.358 | 0.539 | 0.384 | 0.367 | 0.332 |
| 40.0 (DMSO control at this site: 1-bp insertion 0.072, MH deletion 0.192, edited 0.189) GCGAATCAACTGTTCAACAACAGCAGCAGCCACCTGGAGGACTACAGTGGCCTGTCCGTGT | 0.107 | 0.24 | 0.175 | 0.2 | 0.177 | 0.179 | 0.26 | 0.196 | 0.21 | 0.184 |
| 45.0 (DMSO control at this site: 1-bp insertion 0.017, MH deletion 0.666, edited 0.101) TTACACAGCATGAACTGCTAGGTGATGATGTCAGATTCGGTTTTACTAACTTCTCCAAAAA | 0.0613 | 0.128 | 0.092 | 0.623 | 0.655 | 0.62 | 0.654 | 0.631 | 0.655 | 0.622 |
| 17.0 (DMSO control at this site: 1-bp insertion 0.112, MH deletion 0.348, edited 0.058) CCATAGCGCGATAAATATGACGGCTCATCCTGTATGACGGCTCATCCTGTATCAACTGTCC | 0.037 | 0.0873 | 0.069 | 0.396 | 0.391 | 0.416 | 0.509 | 0.411 | 0.358 | 0.402 |
| 25.0 (DMSO control at this site: 1-bp insertion 0.017, MH deletion 0.774, edited 0.143) GGGCCTGAATGGTGTGGACATCTACTCGCTGGTGAGCTGGTGACTGAAAACATTCAGTGGC | 0.105 | 0.193 | 0.126 | 0.806 | 0.772 | 0.766 | 0.787 | 0.759 | 0.783 | 0.778 |
| 1.0 (DMSO control at this site: 1-bp insertion 0.521, MH deletion 0.323, edited 0.141) GTGTCACAGTGCACGAGTGACGGGATAATGTGCTGACAGGTAATTGATAGGCTTCCAACTT | 0.0814 | 0.187 |  | 0.293 | 0.269 | 0.238 | 0.461 | 0.246 | 0.293 | 0.218 |
| 0.0 (DMSO control at this site: 1-bp insertion 0.463, MH deletion 0.339, edited 0.14) AGGATTACCGAGACCTACGCGAACCGAAATCGCTGTCCGGTGCGCAAGCAGGGCTGGCGTC | 0.0913 | 0.181 | 0.128 | 0.346 | 0.314 | 0.312 | 0.552 | 0.345 | 0.394 | 0.304 |
| 34.0 (DMSO control at this site: 1-bp insertion 0.184, MH deletion 0.385, edited 0.103) ATTATAGGACCCTGAGGGAGCAGAGATGTGGGAATGGGGGCCGAGCCAATTGTGATGTAAG | 0.0512 | 0.114 | 0.0949 | 0.51 | 0.538 | 0.496 | 0.585 | 0.527 | 0.53 | 0.524 |
| 19.0 (DMSO control at this site: 1-bp insertion 0.121, MH deletion 0.101, edited 0.057) TCTGCAGGGGTCGGAACCCGGGGGCTAGGGCTATCCCGGGGGCTAGGGCTATTAGCGAACC | 0.0353 | 0.0901 | 0.0729 | 0.203 | 0.175 | 0.215 | 0.187 | 0.222 | 0.147 | 0.197 |
| 38.0 (DMSO control at this site: 1-bp insertion 0.063, MH deletion 0.487, edited 0.17) GGGCTGGGTGCTAAAATGAGGAGCTCCAAGAAGACTGAGGTGAACCTGGAGGCCCCTGAGC | 0.0925 | 0.193 | 0.157 | 0.497 | 0.485 | 0.505 | 0.546 | 0.488 | 0.513 | 0.501 |
| 31.0 (DMSO control at this site: 1-bp insertion 0.315, MH deletion 0.329, edited 0.026) ACCTCCACAGGCTGGGTGGCCCGGAGGCTGGGCGGCCCGGAGGCTGGGCTGGGCGAGTATC | 0.0134 | 0.0491 | 0.0301 | 0.32 | 0.349 | 0.458 | 0.276 | 0.519 | 0.5 | 0.405 |
